Data: ChEMBL document CHEMBL2218924, “A broad activity screen in support of a chemogenomic map for kinase signalling research and drug discovery” (Biochem J, 2013)

These compounds were tested against SRSF protein kinase 2 (Homo sapiens) (UniProt P78362). Settings: at 1 µM.
Sequence of SRSF protein kinase 2 (Homo sapiens) (P78362 whole entry, looked up): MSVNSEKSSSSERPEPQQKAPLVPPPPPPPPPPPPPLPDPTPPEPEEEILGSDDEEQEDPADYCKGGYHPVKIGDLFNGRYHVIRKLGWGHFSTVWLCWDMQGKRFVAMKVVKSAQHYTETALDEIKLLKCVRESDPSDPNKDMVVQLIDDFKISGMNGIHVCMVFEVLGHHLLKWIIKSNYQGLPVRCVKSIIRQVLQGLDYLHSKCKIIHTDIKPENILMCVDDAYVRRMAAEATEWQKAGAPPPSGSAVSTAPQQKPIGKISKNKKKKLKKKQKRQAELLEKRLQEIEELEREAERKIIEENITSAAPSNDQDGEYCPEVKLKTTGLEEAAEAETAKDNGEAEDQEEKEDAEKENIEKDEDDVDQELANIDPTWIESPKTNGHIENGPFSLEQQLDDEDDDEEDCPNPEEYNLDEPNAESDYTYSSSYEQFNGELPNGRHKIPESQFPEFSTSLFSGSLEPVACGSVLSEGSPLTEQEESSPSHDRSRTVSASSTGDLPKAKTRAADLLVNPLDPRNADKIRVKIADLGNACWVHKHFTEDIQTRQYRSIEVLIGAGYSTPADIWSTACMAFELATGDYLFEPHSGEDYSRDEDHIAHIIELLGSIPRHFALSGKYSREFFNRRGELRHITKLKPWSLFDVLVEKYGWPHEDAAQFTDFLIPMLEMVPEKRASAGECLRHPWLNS
`COc1ccc2c(c[n+](C)c3c4cc5c(cc4ccc23)OCO5)c1OC` gave a residual activity of 96%.
For `O=[N+]([O-])/C=C/c1ccc2c(c1)OCO2`, the residual activity was 97%.
With `O=c1[nH]c2ccccc2n1C1CCN(Cc2ccc(-c3nc4cc5[nH]cnc5cc4nc3-c3ccccc3)cc2)CC1` the residual activity was 99%.
In the case of `O=C1Nc2ccc3ncsc3c2/C1=C/c1c[nH]cn1`, the residual activity is reported as 104%.
`COC(=O)[C@@]1(O)C[C@H]2O[C@]1(C)n1c3ccccc3c3c4c(c5c6ccccc6n2c5c31)C(=O)NC4` gave a residual activity of 97%.
With `C[S+]([O-])c1ccc(-c2nc(-c3ccc(F)cc3)c(-c3ccncc3)[nH]2)cc1` (stereo unspecified) the residual activity was 112%.
`CC(C)(C)c1cc(C=C(C#N)C#N)cc(Br)c1O` showed a residual activity of 105%.
With `CCn1cnc2c(Nc3cccc(Cl)c3)nc(N[C@@H]3CCCC[C@@H]3N)nc21` the residual activity was 69%.
Compound `COc1cc2ncnc(Nc3ccc(OCc4ccccc4)cc3)c2cc1OC` has a residual activity of 108%.

The compounds below were run against SRSF protein kinase 2 (Homo sapiens) (UniProt P78362). Settings: at 10 µM.
In the case of `COc1ccc2c(c[n+](C)c3c4cc5c(cc4ccc23)OCO5)c1OC`, the residual activity is reported as 96%.
`O=[N+]([O-])/C=C/c1ccc2c(c1)OCO2` showed a residual activity of 98%.
`O=c1[nH]c2ccccc2n1C1CCN(Cc2ccc(-c3nc4cc5[nH]cnc5cc4nc3-c3ccccc3)cc2)CC1` gave a residual activity of 80%.
In the case of `COC(=O)[C@@]1(O)C[C@H]2O[C@]1(C)n1c3ccccc3c3c4c(c5c6ccccc6n2c5c31)C(=O)NC4`, the residual activity is reported as 52%.
With `CC(C)(C)c1cc(C=C(C#N)C#N)cc(Br)c1O` the residual activity was 81%.
`CCn1cnc2c(Nc3cccc(Cl)c3)nc(N[C@@H]3CCCC[C@@H]3N)nc21` showed a residual activity of 32%.
For `COc1cc2ncnc(Nc3ccc(OCc4ccccc4)cc3)c2cc1OC`, the residual activity was 104%.
